Results on two compounds are retold here after PubChem BioAssay AID1159580 (chemical genetic matrix, 2015).

Each structure is given as a SMILES string. The campaign covered roughly 5,500 compounds. About 2,000 (36%) were called active. About 18% were inconclusive and are not listed. The list shows a part of the results. Values without a mark were called inactive. No stated cut-off is given here; in the data, active means normalized growth mostly below about 0.91 (no sharp cut-off); inconclusive means no clear call, values can overlap the other calls; inactive means mostly above about 0.92.

This test can be described thus: chemical genetic growth profiling, strain panel (AID 1159580).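 Further: tested at 20 µM; growth read once vehicle control cultures reached saturation at 30 °C; 1 = growth at the plate median or of vehicle wells; lower values mean less growth of the strain.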 The following applies: S. cerevisiae deletion strains, growth OD.
Setting [1] is: locus YDR150W, strain NUM1, hits give low values.
[2] abbreviates: locus YNL153C, strain GIM3, hits give low values.
Where [3] appears, read: locus YNL322C, strain KRE1, hits give low values.
The mark [4] stands for this setting: locus YPL241C, strain CIN2, hits give low values.

Turning to `C[C@]12CCC(=O)C=C1CC[C@@H]1[C@@H]2C(=O)C[C@@]2(C)[C@H]1CC[C@]2(O)C(=O)CO`, the normalized growth was 0.957 (locus YAL040C, strain CLN3, hits give low values); 0.993 (locus YCL061C, strain MRC1 (second series), hits give low values); 1 under setting [1]; 0.986 (locus YDR363W, strain ESC2, hits give low values); 0.966 (locus YER002W, strain NOP16, hits give low values); 0.978 (locus YNL128W, strain TEP1, hits give low values). Besides, the normalized growth is 0.979 under setting [2]; 0.982 (locus YNL175C, strain NOP13, hits give low values); 0.942 (locus YNL197C, strain WHI3, hits give low values); 0.983 (locus YNL224C, strain SQS1, hits give low values); 0.988 under setting [3]; 0.94 (locus YOR083W, strain WHI5 (second series), hits give low values). Also, the normalized growth under setting [4] is 0.995.

In the case of `CC12CCC3C4CCC(=O)C=C4CCC3C1CCC2=O` (stereo not given), the normalized growth (locus YAL013W, strain DEP1, hits give low values) is 1.01; the normalized growth (locus YBR229C, strain ROT2, hits give low values) was 1.01; the normalized growth (locus YDL101C, strain DUN1, hits give low values) was 1; the normalized growth under setting [1] was 0.995; the normalized growth (locus YEL061C, strain CIN8, hits give low values) was 1.01; the normalized growth (locus YGR078C, strain PAC10, hits give low values) was 1.01. In addition, the normalized growth is, setting by setting: (locus YGR229C, strain SMI1, hits give low values) 1.01; (locus YHR030C, strain SLT2, hits give low values) 0.898; (locus YHR087W, strain rtc3, hits give low values) 1.03; (locus YJR043C, strain POL32, hits give low values) 1.02; (locus YJR075W, strain HOC1, hits give low values) 1.02; (locus YLR039C, strain RIC1, hits give low values) 0.786 (active). Also, the normalized growth runs as follows: (locus YLR058C, strain SHM2 (second series), hits give low values) 1.01; (locus YLR085C, strain ARP6, hits give low values) 1.02; (locus YLR262C, strain YPT6, hits give low values) 0.737 (active); (locus YML094W, strain GIM5, hits give low values) 0.994; (locus YMR219W, strain ESC1, hits give low values) 1.01; (locus YMR263W, strain SAP30, hits give low values) 0.999. The normalized growth reads like this: (locus YMR307W, strain GAS1, hits give low values) 0.989; under setting [2], 0.991; (locus YNL298W, strain CLA4 (second series), hits give low values) 1.01; under setting [3], 1.02; (locus YNR030W, strain Alg12, hits give low values) 0.998; (locus YOL006C, strain TOP1, hits give low values) 0.971. The normalized growth (locus YPL055C, strain LGE1, hits give low values) is 1.02; the normalized growth under setting [4] is 1.01; the normalized growth (locus YPR135W, strain CTF4, hits give low values) was 0.897.
